Compounds without any hit were thinned out: in the full panel of roughly 83,000, 20% have a hit.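 Growth was measured after 48 h exposure to one concentration of compound in 96-well plates. Values under 10 count as active.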 Values without a mark were called inactive. Calls of active or inactive are those of the source.

From PubChem BioAssay (NCI) come the findings set out here.

What all share (experiment): NCI-60 one-dose screen, 48 h (100 = growth as untreated, 0 = no growth, -100 = all killed)
Experiment [1] deals with MOLT-4 leukemia. The conditions noted are these: 10 µM.
The test system of experiment [2] is SR leukemia. The note with it: 10 µM.
Experiment [3] relates to RPMI-8226 leukemia. The conditions noted are these: 10 µM.
Experiment [4] deals with OVCAR-8 ovarian. The note with it: 10 µM.
Experiment [5] relates to OVCAR-5 ovarian. The conditions noted are these: 10 µM.
Experiment [6] relates to OVCAR-4 ovarian. The note with it: 10 µM.
The subject of experiment [7] is SK-OV-3 ovarian. The note with it: 10 µM.
Experiment [8] has as its system IGROV1 ovarian. The conditions noted are these: 10 µM.
The subject of experiment [9] is OVCAR-3 ovarian. The conditions noted are these: 10 µM.
Experiment [10] concerns HS 578T breast. The note with it: 10 µM.
For experiment [11], the system named is NCI/ADR-RES ovarian. The note with it: 10 µM.
For experiment [12], the system named is T-47D breast. The conditions noted are these: 10 µM.
Experiment [13] relates to BT-549 breast. The note with it: 10 µM.
The subject of experiment [14] is MDA-MB-435 melanoma. The conditions noted are these: 10 µM.
Experiment [15] has as its system SW-620 colon. The note with it: 10 µM.
Experiment [16] has as its system MCF7 breast. The note with it: 10 µM unless noted.
Experiment [17] concerns HCT-116 colon. The note with it: 10 µM.
Experiment [18] has as its system HCC-2998 colon. The note with it: 10 µM.
Experiment [19] has as its system KM12 colon. The conditions noted are these: 10 µM.

Take `CC(=O)[O][Hg][c]1c(C)c(C)cc(C)c1C`: the growth in experiment [1] is -5.69% (active); in experiment [2] it was -27.6% (active); in experiment [3], 7.45% (active); in experiment [4], 15.3%; in [5] it was -9.8% (active); in [6], -93.2% (active). For the same compound, the growth was 97.5% in experiment [7]; -73.2% (active) in [8]; -93.6% (active) in experiment [9]; -1.53% (active) in [10]; 78.1% in [11]; -27.8% (active) in experiment [12]. Also, the growth is -70.4% (active) in [13]; -91.4% (active) in experiment [14]; -93.5% (active) in [15]; -6.63% (active) in experiment [16]; -98.8% (active) in experiment [17]; 12.5% in experiment [18]. Moreover, the growth in experiment [19] was 50.5%.
For `O=[N+]([O-])/C=C\c1ccc2c(c1)OCO2`, the growth was 75.9% in [1]; 34.4% in experiment [2]; 10.2% in experiment [3]; 89.9% in [4]; 91.5% in experiment [5]; 76.9% in [6]. Besides, the growth was 101% in [7]; 27.6% in experiment [8]; 85.7% in [9]; 87.4% in [10]; 98.5% in experiment [11]; 75.3% in experiment [12]. In addition, the growth is 91.7% in experiment [13]; -14.8% (active) in [14]; 43.2% in [15]; -10.9% (active) in experiment [16]; -20% (active) in experiment [17]; 52.6% in experiment [18]. For the same compound, the growth in experiment [19] was 38.3%.
For `COC12c3c(C)cc(O)c4c(=O)occ(c34)C(=O)C1C13COC(=O)c4c(O)cc(C)c(c41)C(=O)C2C3OC(C)=O` (configuration not stated), the growth in experiment [1] is 102%; in experiment [2], 92.4%; in experiment [3], 90.6%; in experiment [4], 105%; in experiment [5], 91.4%; in experiment [6], 100%. Moreover, the growth in experiment [7] was 93.4%; in experiment [9], 105%; in [10], 112%; in experiment [11], 97.1%; in experiment [12] it was 94%; in [13], 96.2%. Further, the growth in experiment [14] was 173%; in experiment [15], 99.7%; in experiment [16] it was 89.5%; in [17], 99.1%; in experiment [19], 103%.
With `Cc1cc(C(C)(C)c2ccc(O)c(C)c2)ccc1O`, the growth in experiment [1] is 78.9%; in experiment [2], 92.2%; in experiment [3], 93.6%; in experiment [4] it was 81.8%; in experiment [5], 88.1%; in experiment [6], 83.9%. The growth in [7] was 102%; in [8], 106%; in experiment [9], 85.9%; in experiment [10] it was 89.2%; in experiment [11] it was 88.1%; in [12], 81.3%. The growth in experiment [13] is 108%; in [14], 80.4%; in [15] it was 97.2%; in experiment [16] it was 119%; in experiment [17], 86.4%; in [19], 92.3%.
For `CN(C)CC1(N)C(=O)NC(=O)NC1=O`, the growth in experiment [1] is 99%; in experiment [2], 101%; in [3], 100%; in experiment [4] it was 105%; in experiment [5], 97.8%; in [6], 103%. Further, the growth in experiment [7] was 98.2%; in experiment [8] it was 108%; in experiment [9], 113%; in experiment [10], 98.1%; in experiment [11], 107%; in experiment [12] it was 89.4%. Further, the growth in experiment [13] was 111%; in experiment [14], 103%; in experiment [15] it was 106%; in [16], 90.9%; in experiment [17], 92.9%; in experiment [19], 101%.
Turning to `NC(=O)c1cc([N+](=O)[O-])c(Cl)c([N+](=O)[O-])c1`, the growth was -13.3% (active) in [1]; -3.5% (active) in experiment [2]; -10.4% (active) in experiment [3]; 85.1% in experiment [4]; 111% in experiment [5]; 71.8% in [6]. Besides, the growth in experiment [7] is 104%; in experiment [8] it was 102%; in experiment [9], -41.1% (active); in experiment [10] it was 106%; in [11] it was 111%; in experiment [12] it was 27.5%. Besides, the growth in experiment [13] was 113%; in experiment [14], 109%; in [15] it was -85.2% (active); in experiment [16], 22.3%; in experiment [17] it was -79.3% (active); in experiment [19], 91.6%.
On to `[Cl][Hg][c]1ccc(Cl)s1`, for which the growth in experiment [1] was -11.5% (active); in experiment [2], -17.1% (active); in experiment [3], 18.5%; in [4], 60%; in experiment [5], 28.2%; in [6], 11.2%. For the same compound, the growth is 98.2% in [7]; 26.2% in [8]; -78.7% (active) in experiment [9]; 59.1% in experiment [10]; 57.1% in experiment [11]; -68.5% (active) in experiment [12]. The growth was 14.2% in experiment [13]; 4.96% (active) in [14]; -26.9% (active) in [15]; -37.1% (active) in experiment [16]; 15.8% in experiment [17]; 91.1% in [19].
